Measured values reported in PubChem BioAssay (NCI).
The panel holds about 83,000 compounds, 20% with a hit somewhere; the sample as a whole holds those more often.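 Interpretation: 100, growth as untreated; towards 0, rising growth inhibition; 0, no net growth; 0 to -100, cell death. Compounds scoring below 10 were considered active.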 Unmarked numbers belong to inactive results. Activity calls are given as the source filed them.

What was measured:
Experiment in all cases: NCI-60 one-dose screen, 48 h (100 = growth as untreated, 0 = no growth, -100 = all killed)
Conditions in all cases: 10 µM unless noted
HCT-15 colon = system: HCT-15 colon
HT29 colon = system: HT29 colon
SNB-75 CNS = system: SNB-75 CNS
SNB-19 CNS = system: SNB-19 CNS
U251 CNS = system: U251 CNS
PC-3 prostate = system: PC-3 prostate
SK-MEL-5 melanoma = system: SK-MEL-5 melanoma
UACC-62 melanoma = system: UACC-62 melanoma
LOX IMVI melanoma = system: LOX IMVI melanoma
SK-MEL-28 melanoma = system: SK-MEL-28 melanoma
SK-MEL-2 melanoma = system: SK-MEL-2 melanoma
EKVX NSCLC = system: EKVX NSCLC
SN12C renal = system: SN12C renal
UO-31 renal = system: UO-31 renal
TK-10 renal = system: TK-10 renal
ACHN renal = system: ACHN renal
CAKI-1 renal = system: CAKI-1 renal
A498 renal = system: A498 renal
HL-60(TB) leukemia = system: HL-60(TB) leukemia
CCRF-CEM leukemia = system: CCRF-CEM leukemia

SMILES | growth (HCT-15 colon) | growth (HT29 colon) | growth (SNB-75 CNS) | growth (SNB-19 CNS) | growth (U251 CNS) | growth (PC-3 prostate) | growth (SK-MEL-5 melanoma) | growth (UACC-62 melanoma) | growth (LOX IMVI melanoma) | growth (SK-MEL-28 melanoma) | growth (SK-MEL-2 melanoma) | growth (EKVX NSCLC) | growth (SN12C renal) | growth (UO-31 renal) | growth (TK-10 renal) | growth (ACHN renal) | growth (CAKI-1 renal) | growth (A498 renal) | growth (HL-60(TB) leukemia) | growth (CCRF-CEM leukemia)
CCCCCCCCCCCCCCCCCC1OCC(COC(=O)O[C@@H](C(=O)O[C@H]2C[C@@]3(O)[C@@H](OC(=O)c4ccccc4)[C@@H]4[C@]5(OC(C)=O)CO[C@@H]5C[C@H](O)[C@@]4(C)C(=O)[C@H](OC(C)=O)C(=C2C)C3(C)C)[C@@H](NC(=O)c2ccccc2)c2ccccc2)O1 (some centres undefined) | 99.4% | 5.3% (active) | 37.7% | 49.1% | 40.8% | 39.9% | 60.4% | 43.1% | 37.5% | 58.4% | 59.5% | 77.5% | 44.8% | 107% | 102% | 96.6% | 82.8% | 46% | 4.84% (active) | 18.5%
CCCN1C(=O)NC(=O)C(CC)(N2C(=O)c3c(F)c(F)c(F)c(F)c3C2=O)C1=O (centres undefined) | -51.8% (active) | -66.6% (active) | -52.1% (active) | -94.9% (active) | -48% (active) | -59.2% (active) | -91.7% (active) | -68.6% (active) | -55.9% (active) | -93.7% (active) | -65.2% (active) | -44.4% (active) | -72.7% (active) | -98.8% (active) | -76.4% (active) | -79.4% (active) | -89.9% (active) | -85.3% (active) | -80.1% (active) | -56.7% (active)
CSc1cc(/C=C(\C)[C@@H]2C[C@@H]3O[C@]3(C)CCC[C@H](C)[C@H](O)[C@@H](C)C(=O)C(C)(C)[C@@H](O)CC(=O)O2)n(CCNC(=O)OC(C)(C)C)n1 | 37.1% | 28.2% | 43.9% | 70.4% | 67.2% | 39% | 38.4% | 43.8% | 51.1% | 79% | 75.6% | 78.3% | 84% | 55.5% | 76.8% | 77.8% | 46.4% | 56.6% | 8.76% (active) | 63.9%
C[C@]12CC[C@H]3[C@@H](C[C@@H]4SC(Nc5cccc(F)c5)=N[C@@]45CC(=O)CC[C@]35C)[C@@H]1CCC2=O | 6.88% (active) | -3.32% (active) | 18.7% | 62.8% | 15.7% | 19.1% | 32.1% | 37.5% | 6.22% (active) | 39.4% | 21.8% | 46.4% | 28.5% | -26.9% (active) | 20.3% | 1.56% (active) | 50.5% | 22.9% | 8.58% (active) | 4.95% (active)
Cc1cc(NC(=O)NCCCOc2ccc(N3C(N)=NC(N)=NC3(C)C)cc2Cl)ccc1S(=O)(=O)F | 90.2% | 4.91% (active) | 53.1% | 27.7% | 15.8% | 11.9% | 22.6% | 25.2% | 14.4% | 48.9% | 42.2% | 43% | 27.8% | 94.9% | 46.5% | 72.6% | 107% | 94.6% | 29.1% | 32.4%
CC(C)CCC1C(=O)NC(=O)NC1=O | 101% | 98.4% | 104% | 115% | 97.6% | 98% | 103% | 96.7% | 104% | 101% | 81.8% | 96.1% | 96.3% | 86.9% | 84.5% | 100% | 102% | 86.6% | 99.7% | 106%
O=C1CN2CCC1CC2 | 97% | 99.5% | 102% | 104% | 101% | 104% | 103% | 104% | 104% | 119% | 101% | 109% | 106% | 84.6% | 106% | 101% | 103% | 72.2% | 94% | 
